From PubChem BioAssay
Active and inactive are the calls of the source.

Assays:
[1] = system: PRMT1 (protein arginine N-methyltransferase 1); experiment: PRMT1 binders on small-molecule microarrays, primary screen, biochemical, small-molecule microarray, 635 nm fluorescence (AID 1088); conditions: small-molecule microarray binding, higher = more signal;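 also: binding of Prmt1 protein to compounds spotted on small-molecule microarray slides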
[2] = yeast growth modulation, basal conditions, primary screen, YJM789 clinical isolate, OD600, 24 h (AID 1089);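 also: growth of clinical yeast isolate S. cerevisiae YJM 789 seeded 1000 cells per well; test concentration not given here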; conditions: S. cerevisiae YJM789 growth, higher = more signal, called active from +8 up or from −8 down
[3] = fission yeast growth modulation, primary screen, strain 972, OD600, 24 h, no modulator (AID 1090);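 also: basal condition with compound alone and no growth modifier present; test concentration not given here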; conditions: S. pombe 972 growth, higher = more signal, called active from +8 up or from −8 down
[4] = S. cerevisiae growth modulation with rapamycin, primary screen, strain BY4716, OD600, 96 h (AID 1091); conditions: higher = more signal, called active from +8 up or from −8 down; also: test concentration not given here
[5] = target: Torsin-1A-interacting protein 2 (Homo sapiens) (UniProt Q8NFQ8); experiment: LULL1 binders on small-molecule microarray, primary screen, cell lysate, human LULL1 lysate, 635/667 nm fluorescence (AID 1092); conditions: hLULL1 lysate binding, 635 nm fluorescence, higher = more signal;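 also: probe is lysate of COS7 cells overexpressing human LULL1; score merges per-feature 667 nm fluorescence with signal-to-noise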
Chain of Torsin-1A-interacting protein 2 (Homo sapiens) (Q8NFQ8 whole entry, looked up): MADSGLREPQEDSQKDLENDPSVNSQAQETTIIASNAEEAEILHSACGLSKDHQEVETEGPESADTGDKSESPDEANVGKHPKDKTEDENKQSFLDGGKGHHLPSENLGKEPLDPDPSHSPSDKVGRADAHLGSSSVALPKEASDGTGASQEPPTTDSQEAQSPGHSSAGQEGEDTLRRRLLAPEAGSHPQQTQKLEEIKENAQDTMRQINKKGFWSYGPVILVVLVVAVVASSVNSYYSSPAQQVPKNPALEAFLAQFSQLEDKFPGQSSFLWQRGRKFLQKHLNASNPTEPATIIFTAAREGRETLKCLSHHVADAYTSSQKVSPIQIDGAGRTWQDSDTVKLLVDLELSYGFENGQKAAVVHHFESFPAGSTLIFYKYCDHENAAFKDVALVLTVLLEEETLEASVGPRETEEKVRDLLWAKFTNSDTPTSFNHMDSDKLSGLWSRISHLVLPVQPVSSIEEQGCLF

[6] = E. coli growth modulation, two-sided OD650, primary screen, E. coli filamentation project, strain DRC41, 24 h (AID 1093); conditions: OD650, 24 h, higher = more signal, called active from +8 up or from −8 down;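 also: MC1000 strain lacking acrAB efflux and sulA so SOS filamentation is blocked; test concentration not given here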
[7] = small-molecule microarray binders of probe aLefty2, primary screen, biochemical, biotinylated probe, 635/667 nm fluorescence (AID 1094); conditions: higher = more signal;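 also: score merges spot fluorescence near 667 nm with spot signal-to-noise ratio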
[8] = system: Noggin (protein binding on small-molecule microarray); experiment: Noggin binders on small-molecule microarray, primary screen, biochemical, 635/667 nm fluorescence (AID 1095); conditions: 635 nm fluorescence, higher = more signal;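 also: score merges 667 nm feature fluorescence with signal to noise over triplicate slides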
[9] = target: Neurogenic locus notch homolog protein 3 (Homo sapiens) (UniProt Q9UM47); experiment: NOTCH3 binders on small-molecule microarray, primary screen, biochemical, 635/667 nm fluorescence (AID 1096); conditions: NOTCH3 binding, 635 nm fluorescence, higher = more signal
Chain of Neurogenic locus notch homolog protein 3 (Homo sapiens) (Q9UM47 whole entry, looked up): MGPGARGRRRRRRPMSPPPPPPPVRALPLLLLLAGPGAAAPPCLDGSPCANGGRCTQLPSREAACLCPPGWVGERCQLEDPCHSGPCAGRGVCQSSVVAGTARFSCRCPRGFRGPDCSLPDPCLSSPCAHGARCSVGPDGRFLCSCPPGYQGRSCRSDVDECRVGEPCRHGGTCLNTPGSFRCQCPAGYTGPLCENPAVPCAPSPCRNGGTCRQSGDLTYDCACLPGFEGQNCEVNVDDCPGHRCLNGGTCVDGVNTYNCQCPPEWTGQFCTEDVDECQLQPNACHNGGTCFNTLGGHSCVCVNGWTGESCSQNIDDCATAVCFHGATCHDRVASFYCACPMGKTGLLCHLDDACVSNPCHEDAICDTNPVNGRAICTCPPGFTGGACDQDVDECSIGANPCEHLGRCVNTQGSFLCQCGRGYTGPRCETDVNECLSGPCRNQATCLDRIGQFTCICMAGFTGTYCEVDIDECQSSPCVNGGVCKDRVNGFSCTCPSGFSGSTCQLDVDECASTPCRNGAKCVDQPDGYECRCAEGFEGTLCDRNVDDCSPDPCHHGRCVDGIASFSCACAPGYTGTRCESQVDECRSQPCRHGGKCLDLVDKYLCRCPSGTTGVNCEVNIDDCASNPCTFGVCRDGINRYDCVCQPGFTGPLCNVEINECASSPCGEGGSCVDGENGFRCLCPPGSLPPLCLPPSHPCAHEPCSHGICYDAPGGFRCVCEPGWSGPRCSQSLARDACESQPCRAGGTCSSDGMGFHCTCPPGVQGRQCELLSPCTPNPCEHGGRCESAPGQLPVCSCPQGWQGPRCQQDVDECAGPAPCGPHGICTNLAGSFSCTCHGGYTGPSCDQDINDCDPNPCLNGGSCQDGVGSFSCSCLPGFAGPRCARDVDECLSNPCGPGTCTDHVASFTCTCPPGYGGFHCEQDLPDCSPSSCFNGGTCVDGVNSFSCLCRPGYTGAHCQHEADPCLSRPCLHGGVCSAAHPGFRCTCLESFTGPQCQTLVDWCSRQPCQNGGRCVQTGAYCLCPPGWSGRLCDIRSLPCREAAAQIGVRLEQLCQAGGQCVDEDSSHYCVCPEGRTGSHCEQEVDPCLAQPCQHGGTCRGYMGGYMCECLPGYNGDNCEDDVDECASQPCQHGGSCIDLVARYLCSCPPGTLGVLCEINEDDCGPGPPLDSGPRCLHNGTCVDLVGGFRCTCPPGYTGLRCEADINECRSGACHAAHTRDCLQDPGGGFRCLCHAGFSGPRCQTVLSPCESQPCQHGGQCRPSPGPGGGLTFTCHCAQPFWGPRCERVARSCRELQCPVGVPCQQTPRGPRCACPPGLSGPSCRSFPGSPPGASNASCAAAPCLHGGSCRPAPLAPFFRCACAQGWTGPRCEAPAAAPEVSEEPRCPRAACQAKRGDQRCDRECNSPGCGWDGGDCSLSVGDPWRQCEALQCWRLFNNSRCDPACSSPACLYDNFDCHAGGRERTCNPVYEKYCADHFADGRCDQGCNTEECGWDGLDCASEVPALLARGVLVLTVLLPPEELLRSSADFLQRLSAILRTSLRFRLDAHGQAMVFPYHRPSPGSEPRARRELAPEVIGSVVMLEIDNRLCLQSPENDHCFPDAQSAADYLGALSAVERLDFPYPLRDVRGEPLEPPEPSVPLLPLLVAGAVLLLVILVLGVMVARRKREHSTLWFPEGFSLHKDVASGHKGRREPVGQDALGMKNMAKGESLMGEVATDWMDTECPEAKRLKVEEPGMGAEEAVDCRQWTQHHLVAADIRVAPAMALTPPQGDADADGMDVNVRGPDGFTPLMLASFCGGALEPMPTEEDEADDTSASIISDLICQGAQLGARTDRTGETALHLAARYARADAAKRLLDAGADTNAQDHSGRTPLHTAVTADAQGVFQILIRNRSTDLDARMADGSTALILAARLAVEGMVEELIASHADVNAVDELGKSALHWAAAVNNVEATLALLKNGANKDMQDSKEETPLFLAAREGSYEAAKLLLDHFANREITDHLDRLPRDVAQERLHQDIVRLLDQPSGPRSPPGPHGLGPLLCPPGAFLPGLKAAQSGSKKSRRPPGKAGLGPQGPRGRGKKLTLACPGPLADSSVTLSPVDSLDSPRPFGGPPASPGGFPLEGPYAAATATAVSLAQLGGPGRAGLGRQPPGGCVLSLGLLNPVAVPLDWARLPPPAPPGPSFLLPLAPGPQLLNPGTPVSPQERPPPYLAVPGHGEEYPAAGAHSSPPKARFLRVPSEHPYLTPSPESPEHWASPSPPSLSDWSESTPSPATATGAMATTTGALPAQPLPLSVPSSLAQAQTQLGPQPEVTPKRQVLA

[10] = small-molecule microarray binders of probe aEGFR, primary screen, biochemical, biotinylated probe, 635/667 nm fluorescence (AID 1097); conditions: higher = more signal;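 also: probe is a biotinylated anti-EGFR antibody binding compounds printed on slides; score combines fluorescence near 667 nm and signal to noise of each spot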
[11] = system: Plasmodium falciparum Sir2 (PF13_0152, Sir2A); experiment: pfSir2 binders on small-molecule microarrays, primary screen, biochemical, small-molecule microarray, 635 nm fluorescence (AID 1098); conditions: small-molecule microarray binding, fluorescence 635 nm; higher = more signal;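 also: score merges spot fluorescence intensity with its signal-to-noise ratio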
[12] = small-molecule microarray binders of probe aDKK1, primary screen, biochemical, biotinylated probe, 635/667 nm fluorescence (AID 1099); conditions: higher = more signal;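 also: score merges 667nm spot fluorescence with signal to noise across triplicate slides; reference of the scale not given here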
[13] = small-molecule microarray binders of probe aCHRDL2, primary screen, biochemical, biotinylated probe, 635/667 nm fluorescence (AID 1100); conditions: higher = more signal
[14] = splicing luciferase reporter signal modulators, primary screen, spliceosome inhibition project, cell-based, HEK293, splice +/- reporter (AID 1101); conditions: luminescence, 24 h, higher = more signal, called active from +8 up or from −8 down;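 also: HEK293 cells carrying a splicing-competent luciferase reporter gene; test concentration not given here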
[15] = target: Fibroblast growth factor 10 (Homo sapiens) (UniProt O15520); experiment: FGF10 binders on small-molecule microarrays, primary screen, biochemical, small-molecule microarray, 635 nm fluorescence (AID 1102); conditions: FGF10 binding, fluorescence 635 nm, higher = more signal
Chain of Fibroblast growth factor 10 (Homo sapiens) (O15520 whole entry, looked up): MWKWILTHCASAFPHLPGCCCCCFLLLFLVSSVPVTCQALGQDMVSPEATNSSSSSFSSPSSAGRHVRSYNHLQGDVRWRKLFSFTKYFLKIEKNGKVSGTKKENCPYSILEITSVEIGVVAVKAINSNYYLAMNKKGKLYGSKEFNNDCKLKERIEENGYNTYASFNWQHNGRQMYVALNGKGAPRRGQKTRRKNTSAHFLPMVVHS

[16] = system: glycogen synthase kinase-3 (GSK3A per assay name; protocol says GSK3B); experiment: GSK3 binders on small-molecule microarrays, primary screen, biochemical, small-molecule microarray, 635 nm fluorescence, GSK3A (AID 1103); conditions: small-molecule microarray binding, fluorescence 635 nm; higher = more signal; also: the record names both GSK3A and GSK3B
[17] = target: Epidermal growth factor receptor (Homo sapiens) (UniProt P00533); experiment: EGFR binders on small-molecule microarrays, primary screen, biochemical, small-molecule microarray, 635 nm fluorescence (AID 1104); conditions: EGFR binding, higher = more signal;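 also: score merges 667 nm emission intensity with spot signal to noise over triplicate slides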
Chain of Epidermal growth factor receptor (Homo sapiens) (P00533 whole entry, looked up): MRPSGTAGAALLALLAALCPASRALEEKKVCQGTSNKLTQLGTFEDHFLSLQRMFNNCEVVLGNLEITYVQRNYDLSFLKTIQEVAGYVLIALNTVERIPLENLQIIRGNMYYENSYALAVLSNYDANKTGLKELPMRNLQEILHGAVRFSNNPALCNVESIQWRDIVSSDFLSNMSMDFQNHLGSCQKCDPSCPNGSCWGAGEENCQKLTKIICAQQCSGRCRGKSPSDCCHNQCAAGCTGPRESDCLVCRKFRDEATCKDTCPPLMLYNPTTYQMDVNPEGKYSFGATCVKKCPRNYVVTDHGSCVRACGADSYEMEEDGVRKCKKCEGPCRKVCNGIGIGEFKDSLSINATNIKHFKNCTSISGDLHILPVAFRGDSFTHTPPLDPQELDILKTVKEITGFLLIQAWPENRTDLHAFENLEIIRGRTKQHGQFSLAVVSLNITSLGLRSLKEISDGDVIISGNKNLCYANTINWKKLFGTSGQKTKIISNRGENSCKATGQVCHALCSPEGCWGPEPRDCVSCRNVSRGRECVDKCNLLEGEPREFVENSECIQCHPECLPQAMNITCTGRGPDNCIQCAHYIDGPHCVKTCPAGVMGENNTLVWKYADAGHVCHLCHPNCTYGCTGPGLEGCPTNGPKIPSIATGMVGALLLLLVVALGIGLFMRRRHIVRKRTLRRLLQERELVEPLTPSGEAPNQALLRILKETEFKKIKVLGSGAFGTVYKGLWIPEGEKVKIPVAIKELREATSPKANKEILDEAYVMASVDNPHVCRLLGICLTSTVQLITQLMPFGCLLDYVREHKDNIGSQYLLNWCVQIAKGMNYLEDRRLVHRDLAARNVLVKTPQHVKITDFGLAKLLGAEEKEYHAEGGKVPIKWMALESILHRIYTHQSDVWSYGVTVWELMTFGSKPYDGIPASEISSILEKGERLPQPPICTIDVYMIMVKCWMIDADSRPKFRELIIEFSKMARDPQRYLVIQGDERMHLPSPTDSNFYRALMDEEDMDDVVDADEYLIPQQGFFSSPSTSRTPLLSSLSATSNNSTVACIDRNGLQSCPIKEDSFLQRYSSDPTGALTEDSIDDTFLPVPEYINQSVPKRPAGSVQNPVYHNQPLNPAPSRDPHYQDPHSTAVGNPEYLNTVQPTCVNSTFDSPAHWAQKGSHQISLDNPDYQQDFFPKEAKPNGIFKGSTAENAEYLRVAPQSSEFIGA

[18] = target: Follistatin-related protein 3 (Homo sapiens) (UniProt O95633); experiment: FSTL3 binders on small-molecule microarrays, primary screen, biochemical, small-molecule microarray, 635 nm fluorescence (AID 1105); conditions: FSTL3 binding, higher = more signal;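 also: score merges emission near 667 nm and signal to noise per printed spot across three slides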
Chain of Follistatin-related protein 3 (Homo sapiens) (O95633 whole entry, looked up): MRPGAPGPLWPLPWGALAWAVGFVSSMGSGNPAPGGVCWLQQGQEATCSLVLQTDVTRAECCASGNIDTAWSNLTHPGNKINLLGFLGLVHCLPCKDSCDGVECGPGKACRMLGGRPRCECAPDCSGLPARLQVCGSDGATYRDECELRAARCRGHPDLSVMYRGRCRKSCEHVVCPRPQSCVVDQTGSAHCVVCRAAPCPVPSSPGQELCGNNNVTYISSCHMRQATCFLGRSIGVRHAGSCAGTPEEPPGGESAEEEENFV

[19] = target: Dickkopf-related protein 1 (Homo sapiens) (UniProt O94907); experiment: DKK1 binders on small-molecule microarrays, primary screen, biochemical, small-molecule microarray, 635 nm fluorescence scan (AID 1106); conditions: DKK1 binding, higher = more signal;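 also: score merges emission near 667 nm with signal to noise over three replicate slides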
Chain of Dickkopf-related protein 1 (Homo sapiens) (O94907 whole entry, looked up): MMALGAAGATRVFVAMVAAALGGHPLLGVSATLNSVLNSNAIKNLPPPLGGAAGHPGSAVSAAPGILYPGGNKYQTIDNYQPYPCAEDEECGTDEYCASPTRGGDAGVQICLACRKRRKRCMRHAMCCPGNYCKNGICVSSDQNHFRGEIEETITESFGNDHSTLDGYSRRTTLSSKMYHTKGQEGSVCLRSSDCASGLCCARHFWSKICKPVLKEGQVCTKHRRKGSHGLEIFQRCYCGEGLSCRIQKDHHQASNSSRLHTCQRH

[20] = system: Inhibin beta A chain (activin A); experiment: INHBA (activin A) binders on microarrays, primary screen, biochemical, small-molecule microarray, 635 nm fluorescence scan (AID 1107); conditions: small-molecule microarray binding, higher = more signal;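 also: mouse activin A protein probed at 4.33 µg/mL on printed slides; score merges bound-protein fluorescence near 667 nm with spot signal-to-noise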

SMILES	composite z-score [1]	z-score [2]	z-score [3]	z-score [4]	composite z-score [5]	z-score [6]	composite z-score [7]	composite z-score [8]	composite z-score [9]	composite z-score [10]	composite z-score [11]	composite z-score [12]	composite z-score [13]	z-score [14]	composite z-score [15]	composite z-score [16]	composite z-score [17]	composite z-score [18]	composite z-score [19]	composite z-score [20]
Cc1c(-c2ccc(-c3ccc(Cl)c(Cl)c3)o2)nc(-c2ccccc2)c2c1CO[Si]2(C(C)C)C(C)C	0.371	-0.657 (inactive)	-1.69 (inactive)	0.069 (inactive)	0.867	-1.34 (inactive)	-0.216	0.423	-0.0183	-0.231	0.872	-0.186	0.11	2.11 (inactive)	0.316	-0.449	-0.532	-0.382	-0.234	0.938
CCCCC=C[C@@H](NC(=O)c1ccc(C(F)(F)F)cc1)c1ccccc1	-0.461	-0.27 (inactive)	-8.36 (active)	-1.79 (inactive)	0.748	-1.07 (inactive)	-0.0285	-0.905	-0.76	-0.566	-0.101	0.256	0.905	-4.33 (inactive)	-1.13	-1.03	-1.28	-1.01	-1.37	1.37
O=C1N(CCS(=O)(=O)c2ccccc2)c2ccccc2[C@@H]2OC(c3ccc(OCCCO)cc3)=N[C@]12CCS(=O)(=O)c1ccccc1	1.54	0.864 (inactive)	1.78 (inactive)	4.01 (inactive)	3.46	0.678 (inactive)	0.471	0.833	1.14	-0.0333	0.982	0.753	0.585	-0.254 (inactive)	0.989	1.26	0.917	1.42	1.16	0.878
C=CCN1C(=O)[C@]2(O[C@H](CCO)[C@@H]([Si](C)(C)c3ccc(OC)cc3)[C@@H]2C)c2ccccc21	-0.539	-2.75 (inactive)	-3.07 (inactive)	5.72 (inactive)	0.602	-0.41 (inactive)	-0.0962	-0.788	-0.593	-0.178	0.504	-0.141	0.837	-3.11 (inactive)	-0.876	-0.73	-0.66	-0.608	-1.27	0.456
C=CCC(OC(C)=O)[C@@H]1[C@@H](N(Cc2cc3ccccc3o2)C(=O)Cc2ccc(OC)cc2)c2cc(OCCCO)ccc2N1C(=O)Cc1ccc2ccccc2c1 (stereo not given in full)	-0.328	0.225 (inactive)	0.232 (inactive)	0.738 (inactive)	0.783	-0.0576 (inactive)	-0.115	-0.507	-1.01	-0.145	-0.542	-0.217	0.689	-0.475 (inactive)	-0.448	-1.52	-0.227	-0.471	-0.62	0.806
